Activity calls are given as the source filed them. No rule for the calls is given here.
System: HIV-1 nucleocapsid protein NCp7 (binding to TG oligonucleotide)
Test: HIV Nucleocapsid (AID 346);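 also: potency is for inhibitors that block NC binding and lower polarization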
Details: HIV-1 NC / fluorescein-TGTGTGTG probe, fluorescence polarization
How it was run: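 NCp7 100 nM + fluorescein TG4xF 10 nM; Hepes pH 7.5/250mM NaCl/1uM ZnCl2/0.004% PEG 20000; 1 hr RT; FP, 45 s exposure; oligo-only wells as negative control.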
Potency is read from the fitted curve at half-maximal effect.

Compound	Potency
COc1ccc(NC(=O)N2CC[C@@]3(CCCN(C(=O)c4ccco4)C3)C2)cc1	> 20 µM (inactive)
COc1ccccc1CNc1cc(-c2cccc(NS(C)(=O)=O)c2)ncn1	> 20 µM (inactive)
O=C(c1cnccn1)N1CCC[C@@]2(CCN(c3ccncc3)C2)C1	> 20 µM (inactive)
CN(Cc1ccco1)c1ncnc2ccc(-c3ccccc3Cl)cc12	> 20 µM (inactive)
COc1ccc(-c2nc3cnc(N4CCN(C)CC4)nc3n(Cc3ccc(F)cc3)c2=O)cc1	> 20 µM (inactive)
O=C(c1cccc(F)c1)N1CCC2(CCCN(c3ccc(-c4ccccc4)cc3)C2)CC1	> 20 µM (inactive)
COc1ccc2[nH]cc(CCNc3nc(-c4ccccc4OC)nc4ccccc34)c2c1	> 20 µM (inactive)
O=C(c1ccncc1)N1CCC2(CCCN(c3ccncc3)C2)CC1	> 20 µM (inactive)
O=C(Oc1ccccc1)N1CCC[C@@]2(CCN(c3ccncc3)C2)C1	> 20 µM (inactive)
O=S(=O)(c1ccccc1)N1CCC2(CCN(C(c3ccccc3)c3ccccc3)CC2)CC1	> 20 µM (inactive)
Cc1cnc(CNc2ccnc(-c3ccoc3)n2)cn1	> 20 µM (inactive)
COc1ccccc1-c1cncnc1Nc1ccc(F)cc1	> 20 µM (inactive)
COc1ccc(CNc2cc(-c3ccccc3CN(C)C)ncn2)c(OC)c1	> 20 µM (inactive)
O=S(=O)(c1ccccc1)N1CCC[C@@]2(CCN(c3ccncc3)C2)C1	> 20 µM (inactive)
O=C(Nc1ccccc1)N1CCCC2(CCN(S(=O)(=O)c3ccccc3)CC2)C1	> 20 µM (inactive)

From PubChem BioAssay (NCATS)
